Data published in ChEMBL document CHEMBL4513216, “Probing the Open Global Health Chemical Diversity Library for Multistage-Active Starting Points for Next-Generation Antimalarials” (ACS Infect Dis, 2020).
The whole screen tested about 69,000 compounds, of which about 8,600 (12%) showed an effect of 50% or more. This is one part of a sample in which strong results are shown more often than they occur.

system: Plasmodium berghei; assay: Screen against P. berghei liver stage (PbLuc), transformed with Luciferase, at 10uM; format: functional, HepG2; settings: tested at 10 uM

SMILES | INHIBITION [%]
CCOC[C@@H]1CCC[C@@]12CN(Cc1nccs1)CCO2 | 35.8
O[C@]12CCNC[C@H]1CN(c1ncccc1Cl)CC2 | 7.6
CCOCCN1CCN(Cc2nnc(C3CC3)o2)CC1 | 12.6
CCCc1cc(=O)[nH]c(SCc2ccccn2)n1 | 3.93
Cc1c(F)cc(C(=O)O)cc1S(=O)(=O)Nc1ccccc1 | 20.265
Cn1ccnc1CNC(=O)CCc1cccc(F)c1 | -0.35
CC(C)n1ccnc1CN1CCCN(C(=O)c2cscn2)CC1 | 54.9
O=c1[nH]c2ccccc2cc1CNCCCN1CCOCC1 | 36.4
CN1CCN(C(=O)c2cc3sccc3n2Cc2ccccc2)CC1 | 11.7
Cc1cnn(CC2CCCCN2CCS(C)(=O)=O)c1 (stereo not drawn) | 17.4
Cc1ccc(C(=O)N2C[C@@H]3CCCO[C@@H]3[C@H](N(C)Cc3ccco3)C2)o1 | -7.59
CC(Cn1cccn1)NCc1cnc(N2CCCC2)nc1 (stereo not drawn) | 53.2
CCC(NC1CCN(C(=O)c2ccccc2)CC1)c1cccs1 (stereo not drawn) | 7.22
COCc1nn(CC2CC2)c2c1CN(Cc1cccs1)CC2 | -97.2
Cc1ccc(NC(=O)N2CCC3(CCC(C(=O)N(C)C)O3)CC2)cc1 (stereo not drawn) | 46.6
O=C1CC2(CCN(C(=O)c3ccccn3)CC2)Oc2c(Br)cc(Br)cc21 | 34.2
O=C(c1ccc(F)cc1Cl)N1CCn2c(nnc2C(F)(F)F)C1 | 68.8
Cc1cnc(C(=O)N2CCC3(CCN3Cc3ccc(F)cc3)C2)cn1 (stereo not drawn) | 53.9
COc1ccc(C(=O)N2CCCC(n3cncn3)C2)nn1 (stereo not drawn) | 8.64
CNc1cc(N2CCCC2CNCc2ccc(Cl)o2)ncn1 (stereo not drawn) | 56.9
Cc1c(C(=O)NC2=NCCS2)cnn1-c1ccc(Br)cc1 | -156
CC(C)[C@@H]1CN(c2ncc(F)cn2)C[C@H]1NC(=O)N(C)C | 23.4
CCOc1ccnc(N2CCN(C(=O)c3ccoc3)CC2)n1 | 23.7

SMILES | INHIBITION [%]
CC(=O)N1CCCN(C(=O)NCCNc2ccccn2)CC1 | 16.533
COCc1cc(NCCc2ccc(OC)cc2)n2nccc2n1 | 32.2
Cc1cc(C)n(CC(C)Nc2ncnc3c2CCNC3)n1 (stereo not drawn) | 29.4
CNC(=O)C1CCN(c2nccc(CCC(F)(F)F)n2)C1 (stereo not drawn) | 50.1
c1cncc(C2=NOC3(CCN(Cc4c[nH]c5ccccc45)CC3)C2)c1 | 44.1
CO[C@@H]1CCN(Cc2cccc(C)n2)[C@@H]2CN(Cc3ccncc3)C[C@@H]21 | -64.5
Cc1cccc(NC(C)C(=O)Nc2nccs2)c1 (stereo not drawn) | 79.8
CC(Cn1ccnc1)NC(=O)Nc1ccccn1 (stereo not drawn) | 29.95
CN(Cc1ccc2c(c1)OCCO2)c1ncc(S(N)(=O)=O)s1 | 54.4
Cc1nc(NC(=O)CNC(=O)c2c(F)cccc2Cl)n[nH]1 | -8.69
Cc1ccc(CNc2nc(O)cc(C3CC(=O)N(C)C3)n2)cc1 (stereo not drawn) | -16.5
c1ccc(COc2ccccc2CNC2CCc3ncnn3C2)cc1 (stereo not drawn) | 26.9
O=C(CS(=O)(=O)Cc1csc(-c2ccc(F)cc2)n1)NCC1CC1 | 0.991
CCOc1ccc(C(=O)N2Cc3cnc(CC)nc3C2)o1 | -6.83
COc1cccc(-c2noc(C3CCN(Cc4ccccc4C)C3)n2)c1 (stereo not drawn) | 45.6
COc1ccccc1C(O)CNc1nccc(-c2ccc(C)nc2C)n1 (stereo not drawn) | 0.868
CC(C)n1ncc2c1NC(=O)CC21C(=O)Nc2c(Cl)cccc21 (stereo not drawn) | -75.8
O=C(NCC(CO)Cc1ccc(Cl)cc1)c1ccncc1F (stereo not drawn) | -11.1
Cn1cccc1C(=O)N1CCc2ncnc(C3CC3)c2CC1 | 35.8
CC(Cn1cccn1)NCc1ccc(OCc2ccncc2)cc1 (stereo not drawn) | 56.4
Cc1nccn1Cc1nnc(C2CCN(c3ccncc3F)CC2)n1C | -21.9
N#Cc1cccc(CN2CC3(CCCCN3c3cccnc3)CC2=O)c1 (stereo not drawn) | 57.1
O=C(CC1CCCC1)NCCS(=O)(=O)N1CCN(c2ncccn2)CC1 | -73.6

SMILES | INHIBITION [%]
CCOCc1nc(-c2ccc(F)cc2Cl)n(C2CCN(C)CC2)n1 | 8.51
CN(C)CCN1CCOCC2(CCCN(C(=O)c3cccc(O)c3)C2)C1 (stereo not drawn) | 4.61
CCOc1ccccc1OC1CCN(C(=O)c2cnns2)CC1 | 44.1
COCCOC(=O)N1CCn2nc(CN(C)Cc3nccs3)cc2C1 | 36.7
CN(Cc1ccc(F)cc1)[C@@H]1CN(S(C)(=O)=O)C[C@H]1O | 14.12
Cc1cnc(CN2C[C@H]3CC(Oc4ccccc4)C[C@H]3C2)cn1 (stereo partly drawn) | 30.4
OC(CN1CCN(CC2CC2)CC1)c1ccc(Br)cc1 (stereo not drawn) | -63.6
N#CCCSc1nnc(Cc2ccccc2F)o1 | 20.5
NCCc1cccc(CN2CCN(c3cccc(Cl)c3)C(=O)C2)c1 | 50.5
CC(C)OC(=O)N1C[C@@H]2CC[C@H]1CN(C(=O)c1ccccn1)C2 | -26.4
NC(=O)C1CCN(c2ncc(-c3cnccn3)c([C@H]3CCCO3)n2)CC1 | -0.902
CCn1nc(C)c(CCNC(=O)C2CCCN(C(=O)COC)C2)c1C (stereo not drawn) | -13.6
CC1=CC[C@@H]2CN(C(=O)c3ccc(-c4nnn(C)n4)cc3)C[C@@H]2C1 | 35.8
CC(C)c1nc(CN2CCOC(Cn3cncn3)C2)cs1 (stereo not drawn) | -33.9
Cc1noc(C2CCC3(CCN(C(=O)c4cc(C5CC5)on4)CC3)O2)n1 (stereo not drawn) | 7.53
Cc1ccc(-c2cn[nH]c2C2CCCN(c3cnccn3)C2)cc1 (stereo not drawn) | 53.7
CN(C)CC(=O)N1CC2(CCN(S(=O)(=O)c3ccccc3)C2)C1 | -25.8
Cc1cc(C)n(CC2CN(CC(=O)NC3CCCC3)CCO2)n1 (stereo not drawn) | 0.706
COc1ccc(CNc2nc(C3CC3)no2)cc1OC | 25.6
Cc1nn(C)c2c(N3CCN(C(=O)C4CC4)CC3)ncnc12 | 44.1
COc1ccccc1CN1CC(O)CN(S(=O)(=O)C(C)C)CC1=O (stereo not drawn) | 28.3
Cc1nn(C)c(N(C)C)c1CNCc1cccnc1OC(C)C | 19.6
Cn1cc(CN2CCC3(CC2)CCN(C(=O)c2cscn2)CC3)cn1 | 34.4

SMILES | INHIBITION [%]
Cc1nc(C(C)NC(=O)c2cn(C/C=C/c3ccccc3)nn2)n[nH]1 (stereo not drawn) | 29.1
CN(c1ccncn1)C1CC2(CCN(C(=O)Cc3cccs3)C2)C1 (stereo not drawn) | 51.5
C=C(C)COc1ccccc1C(=O)NCCc1cc(O)nc(C)n1 | 41.3
COCC(=O)N1CCC2(CC1)CC(OC)c1ccc(F)cc12 (stereo not drawn) | 42.1
Cc1cccc(NC(=O)c2cncc(C3CCNCC3)n2)n1 | 15.5
COc1ccc(C(=O)NCCCNc2ccc(C(F)(F)F)cn2)cc1 | 34.15
O=C(Nc1ccc2c(c1)C(=O)NC2)c1ccc(S(=O)(=O)C(F)(F)F)cc1 | 55
CCCN(C1CCc2ccccc2C1)S(C)(=O)=O (stereo not drawn) | 2.97
COc1cccc(-c2noc(C3CCN(Cc4cccs4)C3)n2)c1 (stereo not drawn) | 49.6
Cc1nccn1C1CCCN(C(=O)c2ccc3c(c2)COC3)C1 (stereo not drawn) | 57.8
Cc1ccc(SCCN(C)C(=O)c2cn(CCN)nn2)cc1 | -122
Cc1nc(CN2C[C@@H]3CN(C(=O)c4ccoc4C)C[C@@H]3C2)cs1 | 1.48
Cc1cnn(CCNCC(O)COc2ccc3ccccc3c2)c1 (stereo not drawn) | 17.4
COc1ccc(-c2nc(CN3CC(n4cc(C)cn4)C3)no2)cc1 | 90.1
CSCC(C)NS(=O)(=O)c1ccc(C)c(N(C)C)c1 (stereo not drawn) | -37.7
COCCN1C[C@@H]2CC[C@H]1CN(Cc1nc3ccccc3n1C)C2 | -35
Cc1cccc(C)c1-c1cc(NCCO)nc2[nH]ccc12 | 45
CN(C(=O)Cn1nc(-c2ccc(F)cc2)ccc1=O)C1CCS(=O)(=O)C1 (stereo not drawn) | 13.4
COCCNC(=O)Cn1c(C)cc2nc(SC)n(CC(C)C)c(=O)c21 | 89.9
Cn1cnc2c1CCN(Cc1nc(-c3ccco3)no1)C2 | 45.1
Cc1cc(C)n(CC2CCCN2C(=O)CCc2nccs2)n1 (stereo not drawn) | 31.1
O=C(Cc1cn2ccsc2n1)N1CCCC(n2cccn2)C1 (stereo not drawn) | -1.12
O=C1CC2(CCCCN2C(=O)c2ccncc2)CN1CC1CC1 (stereo not drawn) | 23.5

SMILES | INHIBITION [%]
CC(CCc1ccccc1)NC(=O)CN1CCOCC1 (stereo not drawn) | 20.8
CCCN1CCN(C(=O)c2ccc(Cl)cn2)[C@H]2CS(=O)(=O)C[C@H]21 | 37.6
c1c(CN2CCOCC2)nc2n1CCN(C1CCOCC1)C2 | 27.5
CCOC(=O)NCCC(O)c1ccoc1 (stereo not drawn) | 52.1
CN1CCN(C(=O)Cc2ccc(S(=O)(=O)C(F)F)cc2)CC1 | 39.6
COCCCN1C(=O)CC[C@H]2CN(Cc3ccc4nonc4c3)CC[C@H]21 | 53.4
COc1ccc(NC(=O)CSc2ccc3nncn3n2)c(OC)c1 | 27
CCc1nc(C2CCCN2CCCc2nc3ccccc3o2)no1 (stereo not drawn) | 62.6
c1cnn(Cc2ccc(CN3CCC4(CCNCC4)C3)cc2)c1 | 60.3
CC(C(=O)NCCc1cccs1)N1CCC(n2ccnc2)CC1 (stereo not drawn) | 42.1
O=C(NC1CC1)N1CCc2ccc(=O)n(Cc3cccnc3)c2CC1 | 45.2
O=C(N1CCCC1)N1CCN(Cc2cccnc2)c2ncccc2C1 | 31.2
NS(=O)(=O)N1CCc2ccc(NC(=O)CCc3ccncc3)cc21 | 38.5
CCC(Nc1ccc(CCN2CCOCC2)cc1)C(N)=O (stereo not drawn) | -28.8
Cc1ccc(N2CCC3(CC2)CC(OCC(C)C)C3)nn1 | 31.2
COc1ccc(OC)c(C(=O)N2CCCCC2Cn2cccn2)c1 (stereo not drawn) | 14.4
COc1cccc(OCCN2CC[C@@](O)(C3CCOCC3)[C@H](C)C2)c1 | 49.3
Cc1nnc(SC2CCN(c3sccc3C#N)C2=O)[nH]1 (stereo not drawn) | 40.7
COc1ccc(-c2nnc(SC(C)C(=O)NC(C)(C)C)[nH]2)c(OC)c1 (stereo not drawn) | 82.5
COCCN1C(=O)[C@@H]2CC[C@H]1CN(c1ncccn1)C2 | -33.4
Cc1csc(C(Cc2ccsc2)NC(=O)CN(C)Cc2cccnc2)n1 (stereo not drawn) | 42.6
